From PubChem
RPL19A-GFP yeast = modulators of TOR pathway RPL19A-GFP in S. cerevisiae. percent response vs DMSO, % at 10 µM. S. cerevisiae RPL19A-GFP strain, flow cytometry, 3 h; active compounds read low. 330,000 compounds, 0.3% hits. AID 2025;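 active means percent response vs DMSO below 50%; inconclusive means fewer than 70 events counted for the yeast strain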;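 further: median channel GFP fluorescence of the barcoded RPL19A-GFP strain; lower means less RPL19A-GFP as with rapamycin TOR inhibition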
LAP4 TOR yeast = alters LAP4-GFP fluorescence in TOR pathway yeast screen; GFP response vs DMSO, % at 10 µM; S. cerevisiae LAP4-GFP multiplex, flow cytometry GFP, 3 h; median GFP as percent of DMSO wells; 320,000 compounds, 0.34% hits;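 active means GFP response vs DMSO above a set limit, about the screen mean plus 3 SD, cut at about 150% in these data; inconclusive means under 70 cell events counted for the yeast strain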
AGP1 TOR yeast = alters AGP1-GFP fluorescence in TOR pathway yeast screen. GFP response vs DMSO, % at 10 µM. 320,000 compounds, 0.02% hits. S. cerevisiae AGP1-GFP multiplex flow cytometry, 3 h; GFP as percent of DMSO wells. AID 2066;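 active means GFP response relative to DMSO above a set limit, near screen average plus 3 SD, cut at about 150% in these data; inconclusive means fewer than 70 cells counted for the yeast strain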;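 further: median GFP channel fluorescence of the gated AGP1 strain per well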
CIT2 TOR yeast = alters CIT2-GFP fluorescence in TOR pathway yeast screen; S. cerevisiae CIT2-GFP strain, flow cytometry, 3 h; 100 means same as DMSO wells; GFP response vs DMSO, % at 10 µM; 320,000 compounds, 0.065% hits; AID 2029;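 active means GFP response relative to DMSO above a set limit, near the screen mean plus 3 SD, cut at about 150% in these data; inconclusive means Fewer than 70 cells measured for a yeast strain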;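 further: ratio of well median GFP fluorescence to mean of DMSO wells on the plate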
MEP2-GFP yeast = modulators of TOR pathway MEP2-GFP in S. cerevisiae; 330,000 compounds, 0.51% hits; GFP response vs DMSO, % at 10 µM; AID 2016; S. cerevisiae MEP2-GFP strain, flow cytometry GFP, 3 h; 100% = DMSO control level;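 active means GFP response versus DMSO above a set limit, roughly screen mean plus 3 SD, cut at about 180% in these data; inconclusive means fewer than 70 cells counted for a yeast strain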;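 further: median GFP fluorescence of the barcode-gated MEP2-GFP cells per well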
Large screens that a line does not name were inactive; [ ] = remark or other dose. A selection: hits, their analogues and other compounds. The true share with any hit is near 0.92%.

Cn1c(=O)c2c(ncn2CC(=O)Nc2nc(-c3ccccc3Cl)cs2)n(C)c1=O	RPL19A-GFP yeast 13.4[may fluoresce violet], AGP1 TOR yeast inconclusive, CIT2 TOR yeast inconclusive, MEP2-GFP yeast 209.9[may fluoresce violet]
CCN(CC(=O)Nc1ccc(OC)cc1)CC(=O)Nc1sc2c(c1C(=O)OC)CCCC2	none
COc1ccc(NC2=C(Cl)C(=O)N(c3ccccc3)C2=O)c(OC)c1	none
COc1ccccc1OC(C)C(=O)Nc1ccccc1C(=O)NCC1CCCO1 (stereo unspecified)	MEP2-GFP yeast 177
CCc1cccc(NC(=O)COc2ccccc2)c1	RPL19A-GFP yeast 20.9[may fluoresce violet], AGP1 TOR yeast inconclusive, CIT2 TOR yeast inconclusive, MEP2-GFP yeast 251.8[may fluoresce violet]
CN(C)CCCNC(=O)C(=O)Nc1cc2c3c(c1)CC(=O)N3CCC2	none
O=C1/C(=C/c2ccccn2)COc2ccccc21	LAP4 TOR yeast 152.5
CCC(=O)c1cn(/C(=C\C(=O)OC(C)(C)C)CCC(OC)OC)cc1CC	none
O=[N+]([O-])c1ccc(S(=O)(=O)N(CC(O)CN2CCCCC2)c2ccccc2)cc1 (stereo unspecified)	none
COc1cc(OC)cc(C(=O)NCC2CCCN(C(=O)c3oc(C)cc3C)C2)c1 (stereo unspecified)	none
CC(C)Cn1cnc2c1c(=O)[nH]c(=O)n2Cc1ccccc1	none
CC(C)Oc1ccc(C(=O)NCC(=O)N2CCN(S(=O)(=O)/C=C/c3ccccc3)CC2)cc1	none
Nc1c(C(=O)Nc2nc3ccccc3s2)sc2nc(-c3cccs3)ccc12	none
O/N=C/c1ccc(-c2ccccc2OC(F)(F)F)o1	RPL19A-GFP yeast 31[may fluoresce violet], AGP1 TOR yeast inconclusive, CIT2 TOR yeast inconclusive, MEP2-GFP yeast 457[may fluoresce violet]
Cc1ccc(S(=O)(=O)c2c(N)n(CCCN(C)C)c3nc4ccccc4nc23)cc1	none
CCOC(=O)c1cnn(-c2nc3c(C)cccc3s2)c1C	CIT2 TOR yeast inconclusive, MEP2-GFP yeast 281.1[may fluoresce violet] (no result: AGP1 TOR yeast)
C/C(=N\NC(=O)CN1CCN(S(=O)(=O)c2ccc(C)cc2)CC1)c1ccncc1	none
NC(=O)C1CCN(C(=O)CCCCCn2c(=O)[nH]c3ccsc3c2=O)CC1	RPL19A-GFP yeast 22.3[may fluoresce violet], AGP1 TOR yeast inconclusive, CIT2 TOR yeast inconclusive, MEP2-GFP yeast 222.0[may fluoresce violet]
CCOc1ccc(OCCCC(=O)N(CC)CC(=O)Nc2c(F)cccc2F)cc1	none
COc1ccc(C(=O)N/C(=C\c2cn(C)c3ccccc23)C(=O)NCCCn2ccnc2)cc1	AGP1 TOR yeast inconclusive, CIT2 TOR yeast inconclusive, MEP2-GFP yeast 181.4[may fluoresce violet]
Cc1ccc(C(=O)N/C(=C\c2cn(C)c3ccccc23)C(=O)NCCCn2ccnc2)cc1	none
COc1ccccc1/C=C/C=N/NC(=O)c1cccs1	LAP4 TOR yeast 156.4
COc1cccc(SCc2noc(C(=O)NCCN(C)C)c2C(=O)NCCN(C)C)c1	none
CCS(=O)(=O)c1nc(S(=O)(=O)c2ccc(Cl)cc2)c(N2CCc3ccccc3C2)s1	none
Cc1nn(Cc2c(Cl)cccc2Cl)c(C)c1NC(=O)c1sc2ccccc2c1Cl	MEP2-GFP yeast 192.3
Cc1ccc(-c2nc(C=Nc3ccccc3)c(O)o2)cc1	none
O=C(COc1cccc(C(F)(F)F)c1)NNC(=O)Cn1c(=O)cnc2ccccc21	none
Cc1onc(-c2ccccc2Cl)c1C(=O)N1CCC(Cc2ccccc2)CC1	RPL19A-GFP yeast 27[may fluoresce violet], AGP1 TOR yeast inconclusive, CIT2 TOR yeast inconclusive, MEP2-GFP yeast 240[may fluoresce violet]
O=C(Nc1cc(-c2ccccc2)nn1C1CCCCC1)c1ccc(Cl)cc1	none
CCCCCNc1nc(-c2ccccc2)cs1	CIT2 TOR yeast inconclusive, MEP2-GFP yeast 238.4[may fluoresce violet] (no result: AGP1 TOR yeast)
Cc1cc(C(=O)Nc2ccc3ccccc3c2)oc1C	CIT2 TOR yeast inconclusive, MEP2-GFP yeast 235.8[may fluoresce violet]
COC(=O)Cc1csc(Nc2ccc(F)c(Cl)c2)n1	LAP4 TOR yeast 196.5
Cc1cc(C)nc(N2CCN(C(=O)CCC(=O)Nc3nnc(C(C)C)s3)CC2)n1	RPL19A-GFP yeast 47[may fluoresce violet], CIT2 TOR yeast inconclusive, MEP2-GFP yeast 710[may fluoresce violet]
Cc1ccc(C2=NN(S(C)(=O)=O)C(c3cccs3)C2)cc1 (stereo unspecified)	none
Cn1c(=NC(=O)C(C)(C)C)sc2cccc(F)c21	CIT2 TOR yeast inconclusive, MEP2-GFP yeast 210.4[may fluoresce violet]
COc1cccc(/C=N/NC(=O)c2ccoc2C)c1	AGP1 TOR yeast inconclusive, CIT2 TOR yeast inconclusive, MEP2-GFP yeast 322.4[may fluoresce violet]
Cc1ccc(S(=O)(=O)N(CC(=O)NCc2ccncc2)Cc2ccccc2F)cc1	MEP2-GFP yeast 482.9
Cc1ccc(CNC(=O)c2cn(C)c(=O)c3c2c2ccccc2n3C)o1	RPL19A-GFP yeast 46[may fluoresce violet], AGP1 TOR yeast inconclusive, CIT2 TOR yeast inconclusive, MEP2-GFP yeast 283[may fluoresce violet]
CCCCNc1c(-c2ccc(OC)c(SC3CCCCC3)c2)nc2cnccn12	none
O=[N+]([O-])c1ccc(N(CC(O)CN2CCCCC2)S(=O)(=O)c2ccccc2)cc1 (stereo unspecified)	CIT2 TOR yeast inconclusive, MEP2-GFP yeast 521[may fluoresce violet]
N#C/C(=C\c1cccc(Oc2ccccc2)c1)C(=O)N1CCOCC1	LAP4 TOR yeast 154.5
Cc1cc(NC(=O)c2cccnc2)ccc1NC(=O)c1cc2ccccc2o1	none
Cc1ccc(-c2ccc(CCC(=O)O)o2)cc1	LAP4 TOR yeast 158
NS(=O)(=O)c1cccc(NC(=O)COC(=O)/C=C/c2nc3ccccc3s2)c1	none
Cc1cccc(NC(=O)c2ccccc2NC(=O)c2ccccc2)n1	none
CCOc1ccc(CCNC(=O)c2ccc3ccccc3n2)cc1OCC	none
COc1cccc(/C=N/NC(=O)CCC(=O)Nc2ccc(Br)cc2)c1	MEP2-GFP yeast 194.8
COc1cc(NC(=O)c2c(OC)cccc2OC)ccc1NC(=O)c1cc2ccccc2o1	none
Cc1nn(Cc2ccccc2Cl)c(C)c1C(=O)NCc1ccco1	LAP4 TOR yeast 150.0, MEP2-GFP yeast 201.2
Cc1cc(C)c(S(=O)(=O)c2cccc(C)c2C)c(=O)[nH]1	CIT2 TOR yeast inconclusive, MEP2-GFP yeast 387[may fluoresce violet]
Cc1cccc(NC(=O)C2C3CCC4C(CCC32)C4(Cl)Cl)c1 (stereo unspecified)	none
CCn1c(=O)c([N+](=O)[O-])c(NCCN(C)C)c2ccccc21	none
c1ccc(Nc2nc(-c3ccccn3)cs2)cc1	none
O=S(=O)(Nc1c(O)ccc2ccccc12)c1ccc(F)cc1	none
COc1ccc(C2NC(=O)c3sc4nc(C)c(C(C)=O)c(-c5ccc(Cl)cc5)c4c3N2)cc1 (stereo unspecified)	RPL19A-GFP yeast 30.1[may fluoresce violet], CIT2 TOR yeast inconclusive, MEP2-GFP yeast 416.9[may fluoresce violet]
Cc1cccc(N2C(=O)CC(Sc3ncn[nH]3)C2=O)c1 (stereo unspecified)	none
O=C(Cn1ccc2ccccc2c1=O)NCCC(=O)Nc1cccc(Cl)c1	none
CCC(Oc1ccccc1)C(=O)Nc1ccc(S(=O)(=O)Nc2ncccn2)cc1 (stereo unspecified)	CIT2 TOR yeast inconclusive, MEP2-GFP yeast 236.1[may fluoresce violet]
CCC(=O)N1CCc2cc(Br)cc(S(=O)(=O)N3CCC(C(=O)NC(C)(C)C)CC3)c21	none
